# Hits are enriched below; roughly 5.4% of the tested compounds scored in any of these assays.
# Calb FLC: affects C. albicans growth with fluconazole | C. albicans CaCi-2 (fluconazole-resistant clinical isolate) + fluconazole, Alamar Blue growth, 48 h | growth inhibition, % (concentration not given with the values) | actives 0.57% (n = 300,000);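 active = growth inhibition above about 58% in most replicates, limit read from the data, passing the limit was not always enough; inconclusive = exactly half the replicates above a set limit; inactive = most replicates below a set limit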;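 note: all wells also contain fluconazole at 8 µg/ml as a sub-toxic cotreatment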
# PP5 primary: blocks human protein phosphatase 5 activity. P53041. purified PP5c, OMFP substrate fluorescence. inhibition, % at 6.7 µM. actives 0.18% (n = 320,000). AID 1987;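 active = inhibition above the campaign's mean inhibition across all tested compounds plus 3 SD, cut at about 9.5% in these data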
# PP1 inh: blocks human PP1-alpha phosphatase, a PP5 counter-screen | inhibition, % at 6.7 µM | P62136 | actives 0.9% (n = 320,000) | purified PP1alpha, OMFP fluorescence;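 active = inhibition above the mean inhibition of all tested compounds plus 3 SD, computed separately for each screening campaign, cut at about 15% in these data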
# Target sequence (P62136 whole entry, looked up): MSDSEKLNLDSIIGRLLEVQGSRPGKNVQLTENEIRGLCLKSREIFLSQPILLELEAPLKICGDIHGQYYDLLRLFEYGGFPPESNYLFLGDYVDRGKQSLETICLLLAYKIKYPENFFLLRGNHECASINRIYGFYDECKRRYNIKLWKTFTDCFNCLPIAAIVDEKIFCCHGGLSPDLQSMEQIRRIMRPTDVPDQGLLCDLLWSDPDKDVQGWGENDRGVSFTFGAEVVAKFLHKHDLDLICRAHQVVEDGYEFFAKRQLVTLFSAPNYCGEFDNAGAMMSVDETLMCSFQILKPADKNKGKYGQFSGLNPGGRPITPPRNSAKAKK
# ALR inh: blocks human ALR sulfhydryl oxidase activity | actives 3.8% (n = 290,000) | AID 485317 | P55789 | inhibition, % (test concentration not listed) | purified ALR, DTT oxidation, H2O2 HRP-luminol luminescence;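 active = mean replicate inhibition above about 79%, with every replicate also reaching it, limit read from the data; inconclusive = only one of the two criteria met; inactive = mean below limit and not every replicate reaching it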
# CSC inhib: blocks cancer stem cells; actives 1.1% (n = 300,000); inhibition, % at 7.5 µM; cancer stem cell-like cells viability, luminescence; AID 2717; in the data active = inhibition above about 75%; inconclusive = no clear call, values can overlap the other calls; tested in HMLE shEcad cells
# Numbers stand for hits; . = inactive; ? = inconclusive; / = no result given.
SMILES,Calb FLC,PP5 primary,PP1 inh,ALR inh,CSC inhib
Cc1ccc(S(=O)(=O)CC2CSc3nc4ccccc4n32)cc1 (stereo not given),88,.,.,.,.
NS(=O)(=O)c1ccc(CCNC(=O)CN2CCN(c3ccccc3O)CC2)cc1,.,.,.,98.9,.
CCN(CC)c1ccc(NC(=O)CSc2nc(C3CC3)nc3ccccc23)cc1C,.,.,.,/,.
CCn1c2ccccc2c2cc(/C=N/O)ccc21,.,.,.,.,.
Cc1oc(C(=O)O)cc1CSCc1cc(C(=O)O)c(C)o1,.,.,.,99.1,.
CCN(CC)C(=O)C1CCN(S(=O)(=O)c2ccc3c(c2)CCCN3C(=O)C2CCC2)CC1,.,.,.,.,.
O=C1Cc2ccccc2N1c1ccccc1,.,.,.,.,.
CC1=Nc2cccc3cccc(c23)N1C,.,.,.,99.1,.
COc1ccc2c(c1)c(=O)oc1cc(OCC(=O)NC3CCCCC3)ccc12,.,.,.,.,.
O=C(CSc1nc2ccccc2o1)Nc1nc2ccc(Br)cc2s1,.,.,.,98.3,.
CCCc1ccc(-c2cc(N)n[nH]2)cc1,.,.,.,99,.
O=C(CSc1nc2[nH]c(=O)cc(O)c2s1)Nc1ccc(Cl)c(C(F)(F)F)c1,/,.,.,99,.
COC(=O)Cn1nc(-c2ccccc2)c2ccccc21,86,.,.,.,.
O=C(COC(=O)c1cccs1)Nc1nc(-c2ccccc2)cs1,/,.,.,87.7,.
COc1ccc(/C=C/c2ccc3cccc(O)c3n2)cc1Br,.,.,17.1,.,.
COc1ccc(NC2CCCN(C(=O)CCc3cccc(F)c3)C2)cc1 (stereo not given),.,.,.,99.5,.
COc1ccc(C(NC(C)=O)c2cc(Cl)c3cccnc3c2O)cc1 (stereo not given),.,.,.,.,107
O=c1c2cccc3c2c(nn1CN1CCOCC1)-c1ccccc1-3,.,.,.,/,.
Cn1cnc([N+](=O)[O-])c1Sc1ncnc2nc[nH]c12,.,.,.,/,85
Oc1c(CN2CCCCC2)cc(Br)c2cccnc12,.,.,.,/,.
CCC1C(=O)N=C(SCC(=O)Nc2ccc(C(=O)OC)cc2)NC1=O (stereo not given),.,.,.,99,/
COc1ccc(C(=O)c2ccc(N(C)C)cc2)c(OC)c1,.,.,.,96,.
COc1ccc(N2CCN(C(=O)c3cc(C)on3)CC2)cc1,.,.,.,.,.
Cc1ccc(S(=O)(=O)N(C)Cc2ccc(C(=O)NN=C(CC(C)C)CC(C)C)cc2)cc1,.,.,.,/,.
CN1CCN(C(=O)c2ccc(N(Cc3ccccc3Cl)S(C)(=O)=O)cc2)CC1,.,.,.,.,/
SMILES,Calb FLC,PP5 primary,PP1 inh,ALR inh,CSC inhib
COC(=O)C1=NN(N=O)C2(CC(=O)N(c3cc(C)cc(C)c3)C2=O)C1 (stereo not given),.,.,.,85,.
CCOC(=O)N1CCN(C(=O)c2ccc3c(c2)ncn3C2CCCC2)CC1,?,.,.,.,.
C=CCNC(=O)c1cc(Cl)ccn1,.,.,.,/,.
Cc1cc(-c2ccccc2)n(-c2cc(N/N=C/c3ccccc3O)ncn2)n1,/,.,15.5,.,105.1
CCN(CC)c1ccc(CNc2nnnn2C)cc1,.,.,.,99,.
CC(Sc1nnc(-c2cccnc2)n1-c1ccccc1F)C(=O)N1CCCc2ccccc21 (stereo not given),.,.,.,.,.
CSc1ccc(/C=N/Nc2nc(C)cc(=O)[nH]2)cc1,.,.,.,.,.
COc1ccc(N2CCN(C(=O)CCN3C(=S)NC(C)(C)CC3C)CC2)cc1 (stereo not given),.,.,.,88.4,.
Cc1cccc(OCC(=O)N2CCN(C(=O)CCC3CCCC3)CC2)c1,.,.,.,.,.
COc1ccc(Cn2c(O)c(C=Nc3ccc(O)cc3)c3ccccc3c2=O)cc1,.,.,.,.,.
CCOc1ccc(C(=O)Nc2nnc(S(=O)(=O)N(C)Cc3ccco3)s2)cc1,.,.,17,.,.
O=C(Nc1cccc(S(=O)(=O)NC2=NCCC2)c1)c1cnc(Cl)c(Cl)c1,/,.,.,.,.
O=[N+]([O-])c1cc(C(F)(F)F)ccc1NCCc1c[nH]c2ccccc12,.,.,.,.,99
O=C(NCc1ccc(Cl)cc1)c1n[nH]c([N+](=O)[O-])c1Cl,97,.,.,.,.
O=C(N=Nc1c(O)[nH]c2ccccc12)c1cccs1,.,.,.,.,.

# Compound activity deposited in PubChem BioAssay by several laboratories.
